This note sets out measurements from PubChem BioAssay AID449762 (Southern Research Specialized Biocontainment Screening …, 2010).

As a reminder, the inhibition is the change of the read-out against control, counted positive when it falls.

In all, about 330,000 compounds went through this assay and about 1,900 (0.58%) were called active. About 4% were inconclusive and are not listed. Only a sample is shown. Potency and affinity values are given separately. A number with no mark means an inactive call. No stated cut-off is given here; in the data, inconclusive means inhibition above about 70% without an active follow-up result; inactive means below that.

A short description of the test: M. tuberculosis growth inhibition, HTS (AID 449762).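 Further: bacterial growth assessed after seven days of incubation.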 As to conditions: M. tuberculosis H37Rv growth inhibition, 7H9 media; at 25 µM; active compounds read high.
With `COC(=O)c1ccc(COC(=O)c2ccc(CO)cc2)o1`, the inhibition is 9.22%. The value for `CCOc1cc(C(N)=O)cc(Br)c1OC` was -2.81%.

As for `CC(C)COC(=O)NCCCOC(=O)Nc1ccccc1`, the inhibition was 2.06%. Under `Cc1ccc(C)c(NC(=O)CCc2c(C)nn(-c3ccc(N4CCCCC4)nn3)c2C)c1` stands -0.31%; under `COc1ccccc1CNC(=O)CSc1nc(C)cs1`, -6.19%; under `CN(CCOc1ccc(Cl)cc1)C(=O)CN1C(=O)NC2(CCCC2)C1=O`, -10.9%. As for `Fc1ccc(OCCOCCN2CCNCC2)cc1`, the inhibition was -3.98%. `COc1ccc(C[C@H]2CN3C(=NC[C@@H]3C)N2CCNC(=O)CCC2CCCCC2)cc1`: the inhibition was -0.84%. On to `COc1ccc(C[C@H]2CN3C(=NC[C@H]3C)N2CCNC(=O)CCC2CCCCC2)cc1`, for which the inhibition was 2.73%. The value for `O=C1C(Cc2ccccc2)Nc2ncnc(N3CCN(c4ccccc4)CC3)c2N1Cc1ccc(Br)cc1` (configuration not stated) was 0.68%; that for `COc1ccc(C2CC(=O)C3=C(C2)Nc2ccccc2N(C(C)=O)C3c2ccco2)cc1` (configuration not stated) was -14%.

Take `CC(CN1CCOCC1)C(=O)c1ccccc1` (configuration not stated): the inhibition is 3.78%. Under `O=C(c1ccc(F)cc1)C(CN1CCOCC1)c1ccccc1` (configuration not stated) stands 3.13%. As to `COc1ccc(C(NC(=O)c2cccc(F)c2)c2ccccc2)cc1` (configuration not stated), the inhibition was -16.4%.

As to `C=CCn1cnc2c(nnn2-c2cc(C)cc(C)c2)c1=O`, the inhibition was 7.46%. As for `Cc1ccc(C(=O)NN(CCC(=O)NC(C)(C)C)C2=NS(=O)(=O)c3ccccc32)cc1`, the inhibition is 3.72%. `O=C(O)c1ccc(Cl)c(S(=O)(=O)N(Cc2ccccc2)c2ccccc2)c1`: the inhibition is -3.72%.

Take `CC1(C)CC(NC(=O)c2cccc(S(=O)(=O)N(Cc3ccccc3)c3ccccc3)c2)CC(C)(C)N1`: the inhibition is -5.74%. Regarding `Cc1nn(CCCC(=O)N2CCN(c3ccc(F)cc3)CC2)c(C)c1[N+](=O)[O-]`, the inhibition is 2.18%. Under `CCC(C)(C)c1ccc(OCC(=O)N(C)C)c(C(C)(C)CC)c1` stands -12.9%. The value for `Cc1cc[n+](CC[n+]2ccc(C)cc2)cc1` was -0.82%; that for `CCc1ccc(C(=O)Nc2ccc3nc(C)ccc3c2)cc1` was 0.01%; that for `CCc1nc2ccccc2c(C(=O)Nc2ccc(C)cc2)c1C` was 4.44%. For `CCc1nc2ccccc2c(C(=O)Nc2cccc(C)c2)c1C`, the inhibition is 7.7%. Take `CCOC(=O)C1CCCN(CC(O)COc2cccc(C)c2)C1` (configuration not stated): the inhibition was -3.72%.

With `COc1ccccc1C(=O)N/C(=C\c1ccccc1)C(=O)NC(Cc1ccccc1)C(=O)O` (configuration not stated), the inhibition was -6.9%. Under `Cc1ccc(NC(=O)CSCC(=O)N=c2sccn2C)cc1` stands -9.96%; under `CCc1nc2c(c(=O)c3ccccc3n2C)c(=O)n1C1CCCCCC1`, 6.04%; under `Cc1nc2c(c(=O)c3ccccc3n2C)c(=O)n1C1CCCCCC1`, -2.45%. Under `COc1ccc(OC)c(S(=O)(=O)N2CCCCC2C(=O)O)c1` (configuration not stated) stands -12.8%. Take `COc1ccccc1N1CCN(CCCCOc2c(OC)cccc2OC)CC1`: the inhibition is 4.13%. The value for `COc1ccccc1OCCCCN1CCN(c2ccccc2OC)CC1` was -3.03%; that for `CN(C)c1cccc2c1c(NC(=O)c1ccc(F)cc1)nn2C` was -5.17%; that for `Cc1nc2c(c(=O)[nH]1)C(c1ccc([N+](=O)[O-])cc1)c1c(c3ccccc3oc1=O)O2` (configuration not stated) was 4.87%. Under `O=S(=O)(NC1CC(NS(=O)(=O)OCC(Cl)(Cl)Cl)C2CCCCC12)OCC(Cl)(Cl)Cl` (configuration not stated) stands 4.68%; under `CCC1Oc2ccc(C)cc2N(CC(=O)N2CCCC2)C1=O` (configuration not stated), 9.77%.

Regarding `COC1=Cc2c(ccc3ccc(=O)oc23)OC1(C)C`, the inhibition was 1.79%. With `CC1(C)Oc2ccc3ccc(=O)oc3c2/C(=C/O)C1=O`, the inhibition was 2.64%.

Take `O=C(OCc1nnc(-c2ccc(Cl)cc2)o1)C12CC3CC(CC(O)(C3)C1)C2`: the inhibition is 7.22%. Under `CCOC(=O)c1cc(C(=O)NC(C)c2ccccc2)c(C)[nH]c1=O` (configuration not stated) stands -4.64%. Under `CCOC(=O)c1nnc(-c2ccccc2)nc1NC` stands -30.8%; under `CCOC(=O)c1c(NCc2ccccc2)n[nH]c1C`, -5.08%. For `CCOC(=O)c1nnc(-c2ccccc2)nc1Sc1c(Cl)cccc1Cl`, the inhibition was 4.17%.

Turning to `CCOC(=O)c1nnc(-c2ccc(C)cc2)nc1Sc1ccccc1Cl`, the inhibition was 13.5%.

For `O=C(CCN1C(=O)/C(=C\c2ccccc2Cl)SC1=S)Nc1cccnc1`, the inhibition is 2.83%. On to `CC(=O)C1C2c3ccccc3OC1(C)N=c1s/c(=C/c3cn(C)nc3C)c(=O)n12` (configuration not stated), for which the inhibition was 1.62%.

On to `COC(=O)C1C2c3ccccc3OC1(C)N=c1s/c(=C/c3cn(C)nc3C)c(=O)n12` (configuration not stated), for which the inhibition was -3.81%. The value for `COc1ccc(-c2cc3ccccc3oc2=O)cc1NC(=O)c1ccc(Br)o1` was -2.95%. Under `COc1ccc(-c2cc3ccccc3oc2=O)cc1NC(=O)c1cccnc1` stands 4.8%. The value for `Cn1c(-c2nonc2N)nc2ccccc21` was 0.49%.

`COc1ccccc1C(c1c(N)n(C)c(=O)n(C)c1=O)C(C)[N+](=O)[O-]` (configuration not stated): the inhibition was 43.9%. The value for `CC(C(c1cccs1)c1c(N)n(C)c(=O)n(C)c1=O)[N+](=O)[O-]` (configuration not stated) was -8.45%; that for `O=C(CSCc1cc(=O)n2nc(C3CC3)sc2n1)Nc1ccc(F)cc1` was -2.05%; that for `C[C@H](NC(=O)c1nc[nH]c1C(=O)NC1CCN(C(=O)OC(C)(C)C)CC1)C(=O)OCc1ccccc1` was -4.49%. The value for `CC(C)(C)OC(=O)N1CCC(NC(=O)c2[nH]cnc2C(=O)N[C@@H](Cc2ccccc2)C(=O)OCc2ccccc2)CC1` was -4.13%.

Regarding `Cc1ccc(NC2CCCN(C(=O)c3cccc4nccnc34)C2)cc1C` (configuration not stated), the inhibition is -9.4%.

With `NS(=O)(=O)c1ccc(-c2ccc(C=NC3CCS(=O)(=O)C3)o2)cc1` (configuration not stated), the inhibition is -12%. Regarding `NS(=O)(=O)c1ccc(-c2ccc(/C=C3\SC(=S)N(C4CCS(=O)(=O)C4)C3=O)o2)cc1` (configuration not stated), the inhibition is 0.18%. Under `O=C(CCc1nc2ccccc2c(=O)[nH]1)N1CCN(S(=O)(=O)c2cccc(F)c2)CC1` stands -17.1%; under `NC(=O)NC(CC(=O)NCCCc1ccccc1)c1ccc(Cl)cc1` (configuration not stated), 5.17%. The value for `CS(=O)(=O)c1ccc(C(=O)Nc2cc(S(C)(=O)=O)ccc2Cl)cc1` was 2.11%. The value for `COc1ccccc1C1C=C(c2ccc(C)cc2)Nc2nnnn21` (configuration not stated) was -0.45%. In the case of `COc1ccc(OC)c(C2C=C(c3ccc(C)c(C)c3)Nc3nnnn32)c1` (configuration not stated), the inhibition was 4.57%. `COC(=O)C(C)(C)ONC(=O)Nc1ccc(C)cc1`: the inhibition was 0.62%. As for `COc1ccc(Cl)cc1N(CC(=O)NC(C)(C)C)S(=O)(=O)c1ccc(C)c([N+](=O)[O-])c1`, the inhibition is -3.67%.

In the case of `CCC(CC)C(=O)Nc1nnc(SCC(=O)N2CCN(c3ccccc3OC)CC2)s1`, the inhibition is 4.18%.

In the case of `Cc1ccc(C(=O)Nc2ccccc2Sc2ccccc2)cc1`, the inhibition is 9.64%.

Consider `Cc1ccc(C(=O)CC(=O)c2ccccc2)cc1`, for which the inhibition was 61.8%. Under `COc1ccc(C)cc1NC(=O)c1ccc(NC(=O)CC2SC(N3CCCC3)=NC2=O)cc1` (configuration not stated) stands 1.94%. For the molecule `CCN(CC)CC1C(=O)N(c2ccc(OC)cc2)C1c1ccccc1` (configuration not stated), the inhibition was -4.16%. Take `COCCn1c(=O)[nH]c2cc(C(=O)N3CCN(c4ccccc4)CC3)ccc2c1=O`: the inhibition is 5.58%.

As for `COc1ccccc1CNC(=O)/C=C/c1ccc(Br)o1`, the inhibition is 3.6%. The value for `CN(C)c1ccc(/C=C/c2ccc3ccccc3[n+]2C)cc1` was 66.1%; that for `Cc1cc(/C=N/O)c(C)n1-c1ccccc1` was -2.51%. The value for `CC(C)[C@H](NC(=O)c1cc2cc(Cl)ccc2n1C)C(=O)N[C@@H](C(=O)O)c1ccccc1` was -9.63%.

On to `CCc1ccc(/C=C2/Sc3ccccc3N(CC(=O)NCCCN3CCOCC3)C2=O)cc1`, for which the inhibition was 38.4%.

`CC(C)(C)c1cc(-c2nc(N)nc(N)n2)cc(C(C)(C)C)c1`: the inhibition is 9.97%. Consider `CC(C)(C)c1ccc(-c2nc(N)nc(N)n2)cc1`, for which the inhibition was -3.01%. On to `CCOC(=O)C1CCCc2c1[nH]c1c(C(=O)O)cccc21` (configuration not stated), for which the inhibition is 9.6%. Under `NC(=O)c1cccc2c3c([nH]c12)CCCC3` stands -3.75%.

Consider `CCOc1ccc(CCNC(=O)C2=C(C)C(=O)OC23CCCCC3)cc1OCC`, for which the inhibition was -0.34%. The value for `C[C@H](CO)N1C[C@H](C)[C@@H](CN(C)C(=O)Nc2ccccc2)Oc2ccc(NC(=O)Cc3ccccc3)cc2C1=O` was 0.43%; that for `CCOC(=O)Cn1nc(/C=C/c2ccc(OC)cc2)ccc1=O` was -1.75%. On to `Cc1nn(C)c(NC(=O)c2ccccc2Cl)c1Br`, for which the inhibition is -4.03%. Under `Cc1nn(C(C)(C)C)c(NC(=O)c2ccc(Cl)cc2)c1Br` stands -3.55%. Under `COc1cc(C)ccc1OCC(=O)Nc1ccccc1N1CCOCC1` stands 0.365%; under `Cc1nnc(SCc2c(Cl)cccc2Cl)n(N)c1=O`, -0.46%.

Consider `Cc1ccccc1CSc1nnc(C)c(=O)n1N`, for which the inhibition is 0.74%. Under `O=C(CSc1nc(-c2ccco2)cc(C(F)(F)F)n1)NC1CCCC1` stands -5.38%; under `Cc1nc2c(c(C)nn2-c2ccccc2)c(C)c1CCC(=O)Nc1ccc(CN2CCCC2)cc1`, 55.7%; under `Cc1ccc(CNC(=O)CCc2c(C)nc3c(c(C)nn3-c3ccc(C)cc3)c2C)cc1`, 0.88%. As for `CCN(CC)S(=O)(=O)c1ccc(C(=O)N2CCN(CCN3C(=O)c4cccc5cccc(c45)C3=O)CC2)cc1`, the inhibition is -0.01%.
